A selection: hits, their analogues and other compounds. The true share with any hit is near 12%.
WT yeast gro inh = growth inhibition of WT yeast, mitochondrial fusion screen | mitochondrial fusion phenotypic screen, WT strain | inhibition, % at 10 µM | 190,000 compounds, 2.1% hits; in the data active means inhibition above about 58%; tested in S. cerevisiae
L major viab = reduces viability of Leishmania major promastigotes. resazurin fluorescence viability. inhibition, % at 10 µM. 200,000 compounds, 9% hits. AID 1063; in the data active means inhibition above about 50%;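 further: promastigotes grown with compound for 44 hours at 28 °C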
CHOP inhibitor = inhibitors of CHOP induction in ER stress response; 220,000 compounds, 3.8% hits; inhibition, % at 10 µM; CHO-K1 CHOP-promoter luciferase, tunicamycin-induced, 15-18 h;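 active means compounds that reduced the stress-induced luciferase reporter signal by more than about 70% of percent inhibition, limit read from the data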;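 further: 0% = tunicamycin plus vehicle and 100% = wells without tunicamycin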
Arbovirus anti = arbovirus infection inhibition | 200,000 compounds, 0.37% hits | arbovirus infection cell-based antiviral screen | AID 1251 | inhibition, % at 10 µM; in the data active means inhibition above about 30%
An asterisk follows results filed as active; . = not tested or not shown; ! = not confirmed by another sample.

SMILES | WT yeast gro inh | L major viab | CHOP inhibitor | Arbovirus anti
O=C(c1ccccc1)N1CCN(c2ncnc3sc4c(c23)CCC4)CC1 | 10 | 63* | 47 | 6
COc1ccc(OC)c(NC(=S)NCCCN2CCOCC2)c1 | 6 | 62* | -10 | 6
COc1cc2c(cc1NS(=O)(=O)N1CCCCC1)oc1ccccc12 | 80* | 96* | 66 | -28
O=C(Nc1ccncc1)C1COc2ccccc2O1 (stereo not drawn) | -3 | 1 | -6 | -5
CCCn1c(CNc2ccc(Br)cc2)nc2ccccc21 | 44 | 97* | 63 | -12
CCOC(=O)c1c(NC(=O)CN2CCCCC2)sc(C)c1C | 7 | -1 | -6 | 7
CCOC(=O)N(C)OC(=O)Nc1ccc(Cl)c(Cl)c1 | 62* | -5 | 34 | 25
COC(=O)c1ccc(Cn2nc([N+](=O)[O-])c(Br)c2C)cc1 | . | . | -1 | .
COc1cccc(OCC(=O)NNC(=O)CCc2ccccc2)c1 | -6 | -7 | 12 | 0
CC(=O)NC(c1cccc([N+](=O)[O-])c1)c1c(OC(C)=O)ccc2ccccc12 (stereo not drawn) | 1 | 71* | 23 | 6
c1ccc(N2CCN(Cc3ccnc4ccccc34)CC2)cc1 | -3 | 8 | 59 | 3
O=C(Nc1ccn([C@H]2CC[C@@H](CO)O2)c(=O)n1)c1ccccc1 | . | . | 9 | .
COc1ccccc1-n1c(SCC(N)=O)nc2sc3c(c2c1=O)CCC3 | . | . | -6 | .
CCOC(=O)C(CCCOc1cccc(CC)c1)C(=O)OCC | 18 | -2 | 11 | 3
CC1CC(N(C(=O)c2ccc(Cl)cc2)c2ccccc2)c2ccccc2N1C(=O)c1ccco1 (stereo not drawn) | 84* | 57* | 50 | -23
Cc1ccc(-n2c(CNC(=O)c3cccs3)nnc2SCC(=O)NO)cc1 | -10 | 1 | -1 | -4
COc1cc(C(=O)NC(=S)Nc2ccc3c(c2)C(=O)N(C)C3=O)cc(OC)c1OC | -5 | 4 | 8 | 4
Cc1ccc(C(=O)N2CCN3C(=O)c4ccccc4C23c2ccccc2)cc1 (stereo not drawn) | 35 | 54* | -19 | -10
O=C1CNC(=O)N1CC(O)Cn1c2ccccc2c2ccccc21 (stereo not drawn) | -6 | -5 | 30 | -1
Cc1noc(C)c1-c1nc(CSc2ccccc2)no1 | . | . | -5 | .
O=C(O)CC1SC(=Nc2ccccc2)N(c2ccccc2)C1=O (stereo not drawn) | 6 | -3 | -13 | 16
CCOC(=O)C1(Cc2cccc(F)c2)CCN(Cc2cnn(CC)c2)CC1 | 4 | 37 | 7 | -8
CCC(C)NCCOCCOc1ccc(C)cc1Br (stereo not drawn) | 22 | 90* | -20 | -13
N#Cc1c(N2CCCC(O)C2)nc(N)c2c(N)nc3c(c12)CC(=O)N3C12CC3CC(CC(C3)C1)C2 (stereo not drawn) | 6 | 99* | -101 | -31
COc1cccc(NS(=O)(=O)c2c(C)cc(C)cc2C)c1 | 29 | 6 | 95* | -5
SMILES | WT yeast gro inh | L major viab | CHOP inhibitor | Arbovirus anti
COc1ccc(-c2nc3c(c(=O)[nH]c(=O)n3Cc3ccccc3)n2Cc2ccccc2)cc1 | 39 | 99* | 76* | -26
CCc1cc(OCCCCNCc2ccccc2)ccc1Cl | 85 | 99* | 56 | -37
O=C(/C=C/c1ccc(S(=O)(=O)N2CCOCC2)cc1)OCC(=O)c1ccc([N+](=O)[O-])cc1 | . | . | 5 | .
COc1cccc(CC2(CO)CCCN(Cc3[nH]c4ccc(C)cc4c3C)C2)c1 (stereo not drawn) | 81* | 50 | 27 | -31
O=C(CNC(c1ccccc1)c1ccccc1)Nc1c(F)cccc1F | 15 | 10 | 38 | -9
Cn1c(=O)c2cc(S(=O)(=O)Nc3cc(C(=O)O)cc(C(=O)O)c3)ccc2n(C)c1=O | -2 | -9 | 6 | 0
COc1ccc(-c2ccc(C(c3c(C)[nH][nH]c3=O)c3c(C)[nH][nH]c3=O)o2)c([N+](=O)[O-])c1 | 20 | 61* | -39 | -8
O=C(Cc1ccc(-n2c(=O)[nH]c3ccsc3c2=O)cc1)N1CCN(c2ccc(Cl)cc2)CC1 | 0 | 70* | 38 | 10
CCN(CC)c1ccc(NC(=O)c2ccccc2F)cc1S(=O)(=O)Nc1ccccc1OC | 15 | 100* | 18 | 9
CCCCCCC(=O)Nc1ccc(Br)cn1 | . | . | 23 | .
CC12CN3CC(C)(CN(C1)C3c1ccccc1F)C2 (stereo not drawn) | . | . | 16 | .
COc1ccc(NS(=O)(=O)c2cc(NC(=O)/C=C/c3cc(OC)ccc3OC)ccc2N2CCCCC2)cc1 | 3 | 92* | 11 | -4
COc1ccc(-n2c(=S)[nH]c3cc(C(=O)NCc4ccco4)ccc3c2=O)cc1OC | -25 | -3 | -8 | 2
Cc1cc(Oc2ccc(=O)n(C)n2)nc(=S)[nH]1 | -3 | -1 | 15 | 6
Clc1ccc(-c2nc(Cc3ccccc3Cl)no2)cc1 | 7 | 0 | 57 | -3
O=C(Nc1ccc(Cl)c(Cl)c1)N(Cc1cccnc1)Cc1ccco1 | 16 | 100* | 32 | -10
CCCc1nc2ccccc2c(C(=O)OCC(=O)N2CCc3ccccc32)c1CC | 40 | 99* | 24 | 4
O=c1c2ccccc2nc(SCCN2CCCCC2)n1CCc1ccccc1 | 34 | 86* | -21 | -31
COc1ccc(Cn2nc(C)n(N(C)c3ncc(C(F)(F)F)cc3Cl)c2=O)cc1 | -7 | 99* | 15 | 3
Cc1nc2sccn2c(=O)c1CCN1CCC(=C(c2ccc(F)cc2)c2ccc(F)cc2)CC1 | 79* | 14 | 32 | -44
Cc1ccccc1C(=O)c1cccn1CC(=O)NCCC1=CCCCC1 | 27 | 3 | 2 | -11
C=CCNCCCCOc1ccc(OCC)cc1 | . | 100* | 23 | -2
Cc1cc(C)n(-c2n[nH]c(=O)c3ccccc23)n1 | . | . | 0 | .
Cc1cc(OCCCCN2C(=O)NC(C)(C)C2=O)cc(C)c1Cl | 6 | 4 | 38 | -3
C(=C\c1ccco1)/C1=NN(c2ccccc2)C(c2ccco2)C1 (stereo not drawn) | 22 | 7 | 74* | -6
SMILES | WT yeast gro inh | L major viab | CHOP inhibitor | Arbovirus anti
CCOc1ccc(NC(=S)N2CCN(CCN3C(=O)c4cccc5cccc(c45)C3=O)CC2)cc1 | 14 | 71* | 53 | -11
Cc1ccc(OCCCNC2CCCC2)cc1 | -9 | 8 | 17 | 10
Cc1ccccc1S(=O)(=O)NCc1ccc(N2CCN(C)CC2)cc1 | . | . | 1 | .
N#CC(c1ccccc1F)(c1ncc(C(F)(F)F)cc1Cl)N1CCOCC1 (stereo not drawn) | 4 | -6 | 11 | 3
O=C(CSc1cccc(C(F)(F)F)c1)NC(=O)NCc1ccco1 | 2 | -7 | 82* | 9
COc1ccc(S(=O)(=O)N2CCOCC2)cc1NC(=O)CCc1c[nH]c2ccccc12 | -8 | 20 | 10 | -2
Cc1cc(C)nc(SCC(=O)Nc2nonc2N)n1 | -2 | 4 | 1 | 4

High-throughput results (PubChem BioAssay)
